Compounds with a hit are over-represented: about 0.43% of the library has one in this group of screens.
Menin-MLL TR inh – menin-MLL binding inhibition, Texas Red mutant peptide; Potency, µM (top dose mostly 61.6 µM), usual class: inhibitors; Menin + Texas Red MLL mutant peptide, fluorescence polarization; 270,000 tested, 0.23% active; O00255; active means well fitted inhibition curve with a large enough effect in the polarisation, with a control signal flat, not every such curve was filed as active; inconclusive means small, poorly fitted or top-dose-only effect, or effect the other way, or a change in a side signal; inactive means no such curve, though single readings can be large or run the other way; the % refers to the polarisation
GoLoco inh red – blocks human Gai1 binding to RGS12 GoLoco peptide, red readout. Gai1:RGS12 GoLoco peptide FP, rhodamine, 10 min. 230,000 tested, 0.44% active. AID 880. P63096. Potency, µM (series often up to 61.6 µM), hits mostly inhibitors; active means well fitted inhibition curve with a large enough effect, not every such curve was filed as active; inactive means no such curve, though single readings can be large or run the other way; further: nearly all actives have a fitted effect of over 30% in size
Target sequence (P63096 whole entry, looked up): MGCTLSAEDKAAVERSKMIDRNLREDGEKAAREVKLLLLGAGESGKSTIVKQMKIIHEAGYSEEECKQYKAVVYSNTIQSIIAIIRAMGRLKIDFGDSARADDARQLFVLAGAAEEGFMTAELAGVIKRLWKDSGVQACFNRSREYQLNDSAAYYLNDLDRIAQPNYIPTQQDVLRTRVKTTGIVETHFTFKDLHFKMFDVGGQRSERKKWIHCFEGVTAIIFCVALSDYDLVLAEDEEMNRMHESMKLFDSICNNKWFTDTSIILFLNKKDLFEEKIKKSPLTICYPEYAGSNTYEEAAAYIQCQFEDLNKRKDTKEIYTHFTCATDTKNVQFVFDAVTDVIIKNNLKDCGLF
Menin MLL FP FL – displaces fluorescein MLL peptide from human menin; Fluorescence polarization, fluorescein-MLL peptide displacement from menin; FP activity change, % at 61.4 µM; 290,000 tested, under 10 active; active means well fitted curve in the direction sought with a large enough effect in the polarisation, not every such curve was filed as active; inconclusive means small, poorly fitted or top-dose-only effect, or effect the other way, or a change in a side signal; inactive means no such curve, though single readings can be large or run the other way; the % refers to the polarisation
Tb PFK inh-1 – blocks T. brucei phosphofructokinase | O15648 | T. brucei PFK, ADP-Glo luminescence | Potency, µM (highest dose often 57.5 µM), hits mostly inhibitors | 330,000 tested, 0.17% active; further: nearly all actives have a fitted effect of over 60% in size
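PFK 1.25 nM, F6P 0.5 mM, ATP 0.1 mM, 0.1 M TEA pH 8.0, 5 mM MgCl2, 0.01% Tween20, 0.1% BSA; 45 min RT. ADP-Glo readout. qHTS titration up to 57 uM; curves fitted, compounds curve-classed.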
MLL CXXC-DNA inh – inhibitors of human MLL CXXC domain-DNA interaction. Q03164. MLL-CXXC / FITC-HOXA9 DNA fluorescence polarization. Potency, µM (titrated, usually from 115 µM), actives largely listed as inhibitors. 290,000 tested, 0.037% active. AID 2662; active means well fitted inhibition curve with a large enough effect in the polarisation, with a control signal flat, not every such curve was filed as active; inconclusive means small, poorly fitted or top-dose-only effect, or effect the other way, or a change in a side signal; inactive means no such curve, though single readings can be large or run the other way; the % refers to the polarisation
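Purified MLL-CXXC (added from a 7 uM solution) was preincubated 5 min at ambient with pinned compounds in 50 mM Tris-HCl pH 7.5, 50 mM NaCl, 1 mM DTT, 0.05% BSA. Fluorescein-labeled HOX-A9 DNA (50 nM solution) followed, 30 min, then polarization read.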
TbPFK ATP – orthogonal confirmation of T. brucei phosphofructokinase inhibitors | shares compounds with Tb PFK inh-1 | Tb PFK enzyme, ATP depletion, Kinase-Glo Plus luminescence | Potency, µM (doses to about 57.5 µM) | 1,100 tested, 47% active; calls by dose curve; further: nearly all actives have a fitted effect of over 60% in size
Tb PFK inh-2 – validation of T. brucei phosphofructokinase inhibitors; shares compounds with Tb PFK inh-1; purified T. brucei PFK, ADP-Glo luminescence, 45 min; Potency, µM (series often up to 57.5 µM), usual class: inhibitors; 1,100 tested, 41% active; further: nearly all actives have a fitted effect of over 60% in size
A number is an active result; – = inactive; ? = inconclusive; · = no result given; [ ] = another dose, or the depositor's remark. Unless noted, the call rests on the fitted dose curve; in most records, active means well fitted inhibition curve with a large enough effect; inconclusive means small, poorly fitted or top-dose-only effect, or effect the other way; inactive means flat fitted curve, though single readings scatter.

SMILES | Menin-MLL TR inh | GoLoco inh red | Menin MLL FP FL | Tb PFK inh-1 | MLL CXXC-DNA inh | TbPFK ATP | Tb PFK inh-2
O=[N+]([O-])c1ccc(C(=S)N2CCN(c3ccc(F)cc3)CC2)cc1 | – | – | – | – | – | · | ·
Cc1ccc(C(O)P(=O)(OCc2ccccc2)c2ccc(N(C)C)cc2)cc1 (configuration not stated) | · | – | – | – | – | · | ·
Cc1cc(SCC(=O)NC(=O)NCc2ccco2)nc2c(C)cccc12 | – | – | – | ? | – | ? | ?
O=C1OC(Nc2ccc(F)c([N+](=O)[O-])c2)c2ccccc21 (configuration not stated) | · | – | – | 15µM | – | 21µM | ?
O=C1C2C3C=CC(CO)(O3)C2C(=O)N1c1ccccc1-c1ccccc1 (configuration not stated) | – | – | – | 21µM | – | 24µM | ?
COc1ccc(C2(O)CCN(CC(=O)Nc3nc(-c4ccccc4)cs3)CC2)cc1 | – | – | – | – | – | · | ·
N=c1ccn(Cc2ccc(Cl)cc2)cc1 | – | – | – | 11µM | – | ? | ?
Cc1n[nH]c(C)c1Sc1ccccc1[N+](=O)[O-] | – | – | – | ? | – | ? | ?
O=c1c2ccccc2[nH]c2ccc(F)cc12 | – | – | – | – | – | · | ·
O=C(Cn1ccc2ccccc2c1=O)NCCC(=O)N1CCN(c2cccc(Cl)c2)CC1 | – | – | – | 24µM | – | ? | ?
O=Cc1cn(Cc2ccc([N+](=O)[O-])cc2)c2ccccc12 | – | – | – | 17µM | ? | ? | ?
NC(=O)c1ccc(NC(=O)COC(=O)CC23CC4CC(CC(Br)(C4)C2)C3)cc1 | · | · | · | – | · | · | ·
O=C(COc1ccc2ccccc2c1)NNC(=O)c1cccs1 | ? | – | – | ? | – | – | ?
COc1cc(C=NNC(=O)c2ccc(NS(=O)(=O)c3cccs3)cc2)cc(Br)c1O | · | · | · | ? | · | – | ?
COc1cc(-c2nnc(SCc3cc(=O)oc4cc(O)c(O)cc34)o2)cc(OC)c1OC | ? | – | – | ? | – | 1.69µM | 1.51µM
CC(C)Nc1oc(-c2ccccc2)nc1-c1cccc2ccccc12 | – | – | – | · | · | · | ·
COc1ccc2o/c(=N/NC(=O)c3cccs3)c(C(N)=O)cc2c1 | – | – | ? | ? | – | – | ?
Nc1nc(N2CCCCC2)c(C=O)c(N2CCCCC2)n1 | – | – | – | – | – | · | ·
O=C(COC(=O)Cc1cccc(C(F)(F)F)c1)NCc1ccco1 | · | · | · | 8.49µM | · | 3.79µM | 10.7µM
Cc1ccc(C(=O)NNC(=O)c2ccccc2)cc1S(=O)(=O)N1CCCCC1 | · | · | · | – | · | · | ·
O=C(c1ccc(NC(=S)Nc2ccc(Cl)c(Cl)c2)cc1)N1CCCC1 | ? | – | – | 21µM | – | ? | ?
C/C(N)=C(/C#N)C(=O)COC(=O)c1ccc(NC(N)=O)cc1 | · | – | – | – | – | · | ·
C/C=C(\C)C(=O)Nc1cccc(C2=NOC3(C2)C[C@@H](C(N)=O)N(C(=O)/C(C)=C/C)C3)c1 (some centres not stated) | · | – | – | – | – | · | ·
O=C(NC1CCCC1)c1ccc(CSc2nc3ccncc3n2Cc2ccc(F)cc2)cc1 | – | – | – | ? | – | ? | 26.9µM
O=C(OCc1ccc(Cl)c(Cl)c1)c1ccc[nH]1 | ? | · | – | ? | – | 24µM | 21µM
SMILES | Menin-MLL TR inh | GoLoco inh red | Menin MLL FP FL | Tb PFK inh-1 | MLL CXXC-DNA inh | TbPFK ATP | Tb PFK inh-2
Clc1ccc(CN2C3=NCCCN3c3ccccc32)cc1 | – | – | – | 15µM | – | 24µM | 30µM
Cc1cccc(C(=O)OCC(=O)c2ccc(CC(=O)N3CCOCC3)s2)c1C | · | · | · | ? | · | ? | –
CCNc1nc(NCC)n2c(SCC(=O)Nc3ccc(CC)cc3)nnc2n1 | · | · | · | 21µM | · | 17µM | 17µM
O=C(O)CCN1C(=O)c2ccc(NC(=O)CSc3ccc(Cl)cc3)cc2C1=O | – | · | – | ? | – | ? | ?
Cc1ccc(SCC(=O)Nc2ccc(S(=O)(=O)Nc3nccs3)cc2)cc1 | – | – | – | ? | – | · | ·
O=C(COc1ccc([N+](=O)[O-])cc1)Nc1ccncc1 | – | – | – | ? | – | ? | ?
O=C(NNC(=O)C1CCN(Cc2ccc(F)cc2Cl)CC1)Nc1ccc([N+](=O)[O-])cc1 | – | – | – | – | – | · | ·
O=C(Nc1ccc2c(c1)C(=O)NC2=O)c1ccccc1 | – | · | – | – | – | · | ·
Cc1ccc(-n2sc3ccccc3c2=O)cc1S(=O)(=O)N1CCCCC1 | ? | 28.2µM | – | 13.5µM | – | ? | 6.75µM
Cc1cccc(C(=O)OCC(=O)N2CC(C)OC(C)C2)c1C (configuration not stated) | · | · | · | – | – | · | ·
CC(C)N(CCc1ccncc1)C(=O)Nc1ccc(Cl)c(Cl)c1 | –[11.7 µM] | – | – | ? | – | – | –
O=C(NCc1ccc2c(c1)OCO2)c1ccc2c(c1)OCO2 | · | – | – | – | – | · | ·
C[C@]12c3[nH]c4ccccc4c3CCN1C(=O)C(CC(=O)NCCc1ccccn1)C[C@@H]2C(=O)N1CCOCC1 (some centres not stated) | · | · | · | – | · | · | ·
Clc1cccc(-c2ccc3ncnc(NCc4ccc5c(c4)OCO5)c3c2)c1 | · | · | · | – | · | · | ·
O=C1N=c2ccccc2=C1c1sc(Nc2cccc(O)c2)nc1O | – | · | – | – | – | · | ·
COC(=O)\C(C(C)=O)=C(/C=C/C=C/C=C/N(C)C)N(C)C | ? | – | ? | ? | ? | ? | ?
CC(C)C[C@@H](NC(=O)[C@@H](Cc1ccccc1)NC(=O)c1cnccn1)B(O)O | – | · | – | · | – | · | ·
NS(=O)(=O)c1cccc(NC(=O)COc2ccc([N+](=O)[O-])cc2)c1 | – | – | – | 7.6µM | – | 21µM | 13µM

Bioassay records: PubChem, National Center for Advancing Translational Sciences (NCATS)
